From PubChem BioAssay (NCI)
This is part of a sample that, as a whole, favours compounds with a hit. Of some 79,000 tested, about 15% had one in any assay. No stated cut-off is given here; in the data, active means growth inhibition above about 70%; inactive means the rest.

Key:
[1] = NCI Yeast Anticancer Drug Screen. Data for the rad50 strain (AID 155);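 further: 0% = growth of vehicle-only cultures of the same strain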; conditions: S. cerevisiae rad50 strain growth inhibition; at 50.0 µM; active compounds read high
How it was run: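 Genetically altered yeast (DNA repair pathway); compound treatment; growth inhibition vs vehicle ctrl.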

[2] = NCI Yeast Anticancer Drug Screen. Data for the mec2-1 strain (AID 157); conditions: S. cerevisiae mec2-1 strain, at 50.0 µM, active compounds read high
How it was run: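 Yeast mec2-1 mutant treated with compound. Readout: growth inhibition vs vehicle controls.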

[3] = NCI Yeast Anticancer Drug Screen. Data for the sgs1 mgt1 strain (AID 161);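 further: 0% = growth of cultures given vehicle only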; conditions: S. cerevisiae sgs1 mgt1 strain, at 50.0 µM, active compounds read high
How it was run: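 Genetically altered yeast, compound exposure, growth inhibition relative to vehicle.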

[4] = NCI Yeast Anticancer Drug Screen. Data for the cln2 rad14 strain (AID 165);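 further: 0% = growth equal to vehicle treated cultures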; conditions: S. cerevisiae cln2 rad14 strain, at 50.0 µM, active compounds read high
How it was run: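 cln2 rad14 yeast strain; compound exposure; growth inhibition read vs vehicle controls.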

[5] = NCI Yeast Anticancer Drug Screen. Data for the bub3 strain (AID 167); conditions: S. cerevisiae bub3 mutant strain, at 50.0 µM, active compounds read high
How it was run: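 Yeast carrying a defined mutation is treated with each compound, and growth is compared with that of vehicle-exposed cells to give inhibition.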

[6] = NCI Yeast Anticancer Drug Screen. Data for the mlh1 rad18 strain (AID 175); conditions: S. cerevisiae mlh1 rad18 strain growth inhibition; at 50.0 µM; active compounds read high
How it was run: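 Yeast w/ defined DNA-repair lesions; compound exposure; growth vs vehicle controls → % inhibition.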

Measured: growth inhibition

Nc1c(OS(=O)(=O)c2ccccc2)cccc1OS(=O)(=O)c1ccccc1
inactive: [1] 20.8% | [2] -2.45% | [3] 18.8% | [4] 20.7% | [5] 39.7% | [6] 37.1%

CCOC(CO)OCC
inactive: [1] 28.9% | [2] -0.25% | [3] -3.4% | [4] 8.95% | [5] 13.6% | [6] -8%

CN(/N=C\c1ccccc1)C(c1ccccc1)N(C)/N=C/c1ccccc1 (stereo unspecified)
inactive: [1] -6.45% | [2] -8.3% | [3] 15.2% | [4] -11.7% | [5] -17.3% | [6] -2.8%

Cc1ccc(Nc2nc(=O)[nH]c(=O)[nH]2)cc1N
inactive: [1] -11.7% | [2] 1.65% | [3] 20.3% | [4] 11.7% | [5] 27.1% | [6] -54.5%

CCOC(=O)c1cccc(N)c1
inactive: [1] -9.6% | [2] -22.2% | [3] -25% | [4] -6.35% | [5] -12.5% | [6] -6.8%

CCOC(=S)SCc1cc(C(C)(C)C)c(O)c(C(C)(C)C)c1
inactive: [1] 2.7% | [2] 14.4% | [3] 20.2% | [4] -20.2% | [5] 1.15% | [6] 1.8%

CCCCCCC(O)C/C=C/CCCCCC/C(C(=O)OC)=C(/O)C(=O)OCC (stereo unspecified)
inactive: [1] 3.3% | [2] -3.35% | [3] 11.5% | [4] -27.6% | [5] -6.7% | [6] 1.1%

COc1nc(NC2OC(CO)C(O)C(O)C2O)c(Br)c(=O)n1C (stereo unspecified)
inactive: [1] 4.4% | [2] -1.15% | [3] -3.6% | [4] -4.1% | [5] 0.75% | [6] 23%

C1CCC2C(C1)CCCC2CC1CCCC2CCCCC21 (stereo unspecified)
inactive: [1] -11.2% | [2] 1.1% | [3] -10.3% | [4] -17.5% | [5] -9.05% | [6] -4.65%

Cc1cc(C(C)(C)C)cc(C)c1[N+](=O)[O-]
inactive: [1] 18.7% | [2] -7.55% | [3] -17.9% | [4] 8.2% | [5] -7.1% | [6] 7.25%

CCOC(=O)CCCOc1ccccc1
inactive: [1] 24.4% | [2] -2.95% | [3] -9.55% | [4] 7.6% | [5] 16.1% | [6] 19.7%

O=C(NCCCCCCNC(=O)N1CCCCC1)c1cccnc1
inactive: [1] -7.8% | [2] -21.3% | [3] -3.65% | [4] -27.2% | [5] 13.3% | [6] -33.6%

CNn1c(C)n[nH]c1=O
inactive: [1] 4.95% | [2] -15.8% | [3] 10.4% | [4] 20.6% | [5] 3.4% | [6] 17.1%

CNC(=O)OCc1nc(N=[N+]=[N-])n(C)c1COC(=O)NC
inactive: [1] -16.9% | [2] -19.1% | [3] -3.65% | [4] -31.4% | [5] 2.2% | [6] -24.4%

Clc1ccc(C2=CSC3=NCCN23)cc1
inactive: [1] 3.45% | [2] -1.4% | [3] -9.55% | [4] -97.3% | [5] 16.4% | [6] 1.25%

NNc1cc(=O)[nH]c(N)n1
inactive: [1] -17.6% | [2] -18.6% | [3] -31.2% | [4] -19.1% | [5] -6.95% | [6] -29.9%

CC1(C)C=C(O)C=C(O)C1
inactive: [1] 14.2% | [2] 2.8% | [3] 17.4% | [4] -2.25% | [5] 6.55% | [6] 2.5%

ClCC1OC1CCl (stereo unspecified)
inactive: [1] 22.1% | [2] 3.05% | [3] 1.1% | [4] -10.6% | [5] 9.8% | [6] 1.95%

C[CH2][Sn]([CH2]C)([O][P+](=O)C[Si](C)(C)c1ccccc1)[O][P+](=O)C[Si](C)(C)c1ccccc1 (stereo unspecified)
inactive: [1] 3.8% | [2] 29.6% | [3] 12.7% | [4] -3.55% | [5] -3.35% | [6] 17.9%

CCCCC(=O)Nc1ccc(S(=O)(=O)O)c(N=NC2C(=O)N(c3ccccc3)N=C2C)c1 (stereo unspecified)
inactive: [1] 27.1% | [2] -10.6% | [3] 5.6% | [4] -13% | [5] -3% | [6] 15%

O=C1CCSC(=S)N1c1ccc(F)cc1F
inactive: [1] 18% | [2] 4.65% | [3] 18.4% | [4] 28.9% | [5] 4.7% | [6] -1.15%

Cc1cccc(C(N)=O)c1
inactive: [1] 22.6% | [2] 6.7% | [3] 3.3% | [4] -4.75% | [5] 8.95% | [6] 32.9%

O=C(O)C1CCCCC1C(=O)Nc1cccc2ccccc12 (stereo unspecified)
inactive: [1] 6.65% | [2] -2.8% | [3] -4.3% | [4] -7.95% | [5] 24.4% | [6] -39.5%

CC1CCC2C1(C)CCC1C2(C)CCC2(C)C3CC(C)(C)CCC3(C)CCC12C (stereo unspecified)
inactive: [1] -9.45% | [2] -35.8% | [3] -12.8% | [4] 1.6% | [5] -26.4% | [6] -11.2%

O=C1c2ccccc2C(=O)N1CCc1ccccc1
inactive: [1] -12.1% | [2] 7% | [3] -6.9% | [4] -36% | [5] 16.6% | [6] 14.1%

O=C(CCl)Oc1cccc2cccnc12
inactive: [1] -8.75% | [2] 9% | [3] -1.35% | [4] -12.2% | [5] -2.45% | [6] -2.75%

CONS(=O)c1ccc(Cl)cc1 (stereo unspecified)
inactive: [1] 10.8% | [2] 28.2% | [3] 6.35% | [4] -27.2% | [5] 4.95% | [6] 11%

CC(=O)OC1C(C)OC(OC(=O)C2CCC3C(C2)OC2(CC(OC(=O)/C=C/c4ccccc4)C(C)CO2)C32CO2)C(OC2OC(C)C(O)C(O)C2O)C1O (stereo unspecified)
inactive: [1] 1.3% | [2] -16.8% | [3] 2.3% | [4] 13.5% | [5] 3.65% | [6] -62.9%

COc1ccc(S(=O)(=O)N(C)c2ccccc2)cc1
inactive: [1] 2.9% | [2] -56.8% | [3] -20.6% | [4] 13.3% | [5] 19.1% | [6] 3.5%

O=C1COC(C(O)(c2ccccc2)c2ccccc2)C(=O)N1 (stereo unspecified)
inactive: [1] -5.35% | [2] -18.9% | [3] -1.3% | [4] -65% | [5] -21.4% | [6] 6.25%

CC1(C)COC(c2ccc(CC(Cc3ccc(C4(C(C)(C)C)OCC(C)(C)CO4)cc3)C(=O)O)cc2)(C(C)(C)C)OC1
inactive: [1] -7.25% | [2] -19.8% | [3] 3.1% | [4] 5.15% | [5] 3.8% | [6] 5.35%

Cc1cc(Br)ccc1C1=C(O)C(=O)NC1=O
inactive: [1] 5.55% | [2] -10.4% | [3] 10.7% | [4] -32.3% | [5] -1.7% | [6] -5.4%

O=C1CN(c2ccc(Cl)cc2)C(=O)CN1CCN1CC(=O)N(c2ccc(Cl)cc2)CC1=O
inactive: [1] -43.5% | [2] -10.3% | [3] -3.25% | [4] 10.6% | [5] -39.6% | [6] -23.6%

CC(C)Oc1ccc(C(N)=S)c2ccccc12
inactive: [1] -0.55% | [2] 4.75% | [3] -0.85% | [4] -29.1% | [5] -1% | [6] 14.1%

CC1CCCCC12OCCO2 (stereo unspecified)
inactive: [1] -13.9% | [2] -31.4% | [3] 3.3% | [4] 1.75% | [5] -20.3% | [6] -3.75%

COc1ccc(-c2c(C#N)c(N)n(C3OCC(O)C(O)C3O)c(=S)c2C#N)cc1 (stereo unspecified)
inactive: [1] -33.6% | [2] -6.5% | [3] -15.3% | [4] -37.8% | [5] -1.9% | [6] 3.4%

CC1=C(C(=O)Nc2ccc([N+](=O)[O-])cc2)C(c2ccc3c(c2)OCO3)C(C(=O)Nc2ccc([N+](=O)[O-])cc2)=C(C)N1
inactive: [1] 8.65% | [2] 15.3% | [3] 21.6% | [4] 24.4% | [5] 10.2% | [6] 7.05%

CC1=NN(C(=O)CC(=O)NC(=O)CC(=O)Nc2ccccc2F)C(=O)C1N=Nc1ccc([N+](=O)[O-])cc1 (stereo unspecified)
inactive: [1] 20.5% | [2] 22.6% | [3] 30% | [4] 16.3% | [5] 12.1% | [6] 8.2%

CCCCCCCCCCCCCCCC/C(C(=O)OC)=C(/O)C(=O)OCC
inactive: [1] -4.7% | [2] -12.1% | [3] -3.65% | [4] -67% | [5] -1.2% | [6] -5.75%

O=C(O)COc1ccc(/C=C2\SC(=S)NC2=O)cc1
inactive: [1] -3.9% | [2] -8.3% | [3] 1.6% | [4] -36.5% | [5] 18.9% | [6] -12.2%

CC(=O)Nc1ccc(Sc2ccc(NC(C)=O)cc2O)c(O)c1
inactive: [1] 34.1% | [2] 17% | [3] 32% | [4] -31.4% | [5] 14.7% | [6] 41.9%
